In PubChem BioAssay (Tox21):
Several values for one entry are separate records, joined by “and”; a condition that tells them apart may be missing. Equal values may be shown once. Inconclusive results are not listed. The source holds several records for some structures; these can differ, active in one and inactive in another. Activity calls are given as the source filed them. Unless noted, the call rests on the fitted dose curve; in most records, active means well fitted curve in the direction sought with a large enough effect in the repeat runs; inconclusive means weak or mixed curves; inactive means no such curve, though single readings can be large; an effect the other way counts as inactive or inconclusive.

How the values were obtained:
[1] = target: Thyrotropin-releasing hormone receptor (Homo sapiens) (UniProt P34981); assay: qHTS assay to identify small molecule agonists of the thyrotropin-releasing hormone receptor (TRHR) signaling pathway (AID 1346891; calls by dose curve;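 further: HEK293 cells expressing TRHR with calcium dye readout; series mostly up to about 58 µM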)
Chain of Thyrotropin-releasing hormone receptor (Homo sapiens) (P34981 whole entry, looked up): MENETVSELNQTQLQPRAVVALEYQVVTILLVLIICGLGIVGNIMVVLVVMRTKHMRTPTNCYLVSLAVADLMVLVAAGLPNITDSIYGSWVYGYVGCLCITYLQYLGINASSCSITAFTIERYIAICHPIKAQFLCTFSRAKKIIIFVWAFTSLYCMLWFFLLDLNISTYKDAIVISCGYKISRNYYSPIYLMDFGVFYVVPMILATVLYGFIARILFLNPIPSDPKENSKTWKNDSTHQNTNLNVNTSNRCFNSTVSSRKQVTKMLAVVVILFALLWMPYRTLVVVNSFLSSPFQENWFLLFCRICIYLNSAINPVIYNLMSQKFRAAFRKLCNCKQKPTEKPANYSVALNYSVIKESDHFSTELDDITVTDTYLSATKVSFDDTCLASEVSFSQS
Procedure, shortened: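 Overnight-plated (18 h, 37 °C, 5% CO2) TRHR-Hek293 cells; 2 h calcium dye at 37 °C; compound in DMSO; 3-min kinetic fluorescence read.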

[2] = Human pregnane X receptor (PXR) small molecule agonists, qHTS cell viability counter screen (AID 1346977); further: nearly all actives have a fitted effect of over 50% in size; further: potency means the concentration at half of the fitted maximal effect
Procedure, shortened: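 After a 5hr pre-incubation, PXR-Luc HepG2 cells received compounds plus positive control in DMSO and were kept 24hr at 37C. Cell viability was quantified by fluorescence from CellTiter-Fluor added for the final hour.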

[3] = Caspase-3/7 induction in HepG2 cells by small molecules, qHTS assay (AID 1346978); further: nearly all actives have a fitted effect of over 15% in size
Procedure, shortened: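 Wild-type HepG2 cells, 2,000/well, settled 5 hr at 37 C and 5% CO2, then compound-treated for 17 hr; caspase-3/7 activity read by luminescent Caspase-Glo 3/7 after 30 min at room temperature.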

[4] = Caspase-3/7 induction in CHO-K1 cells by small molecules, qHTS cell viability counter screen (AID 1346979); further: nearly all actives have a fitted effect of over 35% in size; further: potency means the concentration at half of the fitted maximal effect
Procedure, shortened: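 Multiplexed with Caspase-Glo 3/7 in CHO-K1 cells, this counter screen added CellTiter-Fluor after 16hr of compound exposure and recorded fluorescence 1hr later.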

[5] = Caspase-3/7 induction in CHO-K1 cells by small molecules, qHTS assay (AID 1346980); further: nearly all actives have a fitted effect of over 15% in size
Procedure, shortened: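 Wild-type CHO-K1 cells exposed to compounds for 17hr at 37 C, 5% CO2. Caspase-3/7 activity then measured by Caspase-Glo 3/7 luminescence after 30min at room temperature.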

[6] = Caspase-3/7 induction in HepG2 cells by small molecules, qHTS cell viability counter screen (AID 1346981); further: series mostly up to about 92 µM; nearly all actives have a fitted effect of over 30% in size
Procedure, shortened: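 CellTiter-Fluor fluorescence measured viability in the same wells used for Caspase-Glo 3/7. HepG2 (wild type) at 2,000 cells/well were pre-incubated 5 hr, dosed, and given reagent at 16 hr, with 1 hr further at 37C.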

[7] = target: Nuclear receptor subfamily 1 group I member 2 (Homo sapiens) (UniProt O75469); assay: Human pregnane X receptor (PXR) small molecule agonists, qHTS assay (AID 1346982); further: nearly all actives have a fitted effect of over 35% in size; further: potency means the concentration at half of the fitted maximal effect
Chain of Nuclear receptor subfamily 1 group I member 2 (Homo sapiens) (O75469 whole entry, looked up): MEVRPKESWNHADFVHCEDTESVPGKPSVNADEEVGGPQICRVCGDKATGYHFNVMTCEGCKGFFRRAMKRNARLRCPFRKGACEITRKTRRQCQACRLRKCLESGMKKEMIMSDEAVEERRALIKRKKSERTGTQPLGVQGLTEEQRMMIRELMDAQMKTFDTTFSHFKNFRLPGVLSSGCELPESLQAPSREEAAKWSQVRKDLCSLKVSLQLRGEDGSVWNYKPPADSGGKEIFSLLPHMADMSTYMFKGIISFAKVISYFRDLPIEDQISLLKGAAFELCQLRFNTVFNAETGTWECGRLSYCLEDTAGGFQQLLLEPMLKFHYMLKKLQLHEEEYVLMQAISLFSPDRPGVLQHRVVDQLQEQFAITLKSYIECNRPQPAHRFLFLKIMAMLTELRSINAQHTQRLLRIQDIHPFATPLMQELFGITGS
Procedure, shortened: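 Agonist mode: luminescence from ONE-Glo after 24 h compound exposure at 37C in HepG2 cells carrying hPXR-responsive CYP3A4 luciferase, plated in charcoal-stripped serum medium 5 h beforehand.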

[8] = target: Nuclear receptor subfamily 1 group I member 2 (Rattus norvegicus) (UniProt Q9R1A7); assay: Rat pregnane X receptor (rPXR) activation by small molecules, qHTS assay (AID 1346983); details: rPXR luciferase reporter cells, One-Glo luminescence, 24 h; stronger effect = higher value; further: nearly all actives have a fitted effect of over 20% in size
Chain of Nuclear receptor subfamily 1 group I member 2 (Rattus norvegicus) (Q9R1A7 whole entry, looked up): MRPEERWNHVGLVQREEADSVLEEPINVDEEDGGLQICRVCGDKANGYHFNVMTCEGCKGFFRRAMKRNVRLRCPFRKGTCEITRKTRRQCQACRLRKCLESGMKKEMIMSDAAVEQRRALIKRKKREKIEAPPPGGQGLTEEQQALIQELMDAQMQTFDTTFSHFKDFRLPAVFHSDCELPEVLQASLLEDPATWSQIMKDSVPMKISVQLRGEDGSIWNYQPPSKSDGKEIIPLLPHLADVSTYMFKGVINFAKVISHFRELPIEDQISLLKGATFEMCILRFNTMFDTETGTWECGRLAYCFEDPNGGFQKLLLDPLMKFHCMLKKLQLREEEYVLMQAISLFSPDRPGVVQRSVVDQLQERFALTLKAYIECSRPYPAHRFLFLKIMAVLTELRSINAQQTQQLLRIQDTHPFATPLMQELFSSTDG
Procedure, shortened: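 Cell-based rPXR activation assay: rPXR cells, 2,000 per well, rested 5hr at 37 C, then exposed to compounds in DMSO for 24 hr at 37 C. Luciferase activity read by One-Glo luminescence after 30 min at room temperature.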

[9] = target: Nuclear receptor subfamily 1 group I member 2 (Homo sapiens) (UniProt O75469); assay: Human pregnane X receptor (PXR) activation by small molecules, qHTS assay (AID 1346985); further: nearly all actives have a fitted effect of over 40% in size
Procedure, shortened: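 DPX-2 cells (HepG2 co-transfected with a PXR response element and a CYP3A4-promoter luciferase construct) were seeded at 2,000 per well, rested 5 hr at 37C, then exposed to DMSO-dissolved compounds for 24 hr. Activation was read as luciferase luminescence.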

[10] = target: Nuclear receptor subfamily 1 group I member 2 (Homo sapiens) (UniProt O75469); assay: CYP3A4 induction through human pregnane X receptor (PXR) by small molecules, qHTS assay (AID 1346984); further: nearly all actives have a fitted effect of over 40% in size
Procedure, shortened: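 Read-out is luminescence after One-Glo addition, following a 3 hr, 37C incubation with Luciferin-IPA CYP3A4 substrate (3uM final). Before that, compounds were on DPX-2 cells (HepG2 co-transfected with PXR element plus CYP3A4-promoter luciferase) for 24 hr at 37C.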
On the % scale 0 is the no-effect control and ±100 the full control effect.

CCC(CC)Nc1c([N+](=O)[O-])cc(C)c(C)c1[N+](=O)[O-]
inactive: Potency [1] | Potency [2] | Potency [3] | Potency [4] | Potency [5] | Potency [6]
61.9 µM (active) and inactive: Potency [7]

CCCCN(CC)c1c([N+](=O)[O-])cc(C(F)(F)F)cc1[N+](=O)[O-]
inactive: Potency [1] | Potency [2] | Potency [3] | Potency [4] | Potency [5] | Potency [6]
active: Potency [7] 27.7 µM and 7.7 µM

O=C(Nc1ccc(Br)cc1)c1cc(Br)cc(Br)c1O
inactive: Potency [1] | Potency [3] | Potency [5] | max activation [8] -12.3% | outcome [9]
active: Potency [2] 6.31 µM and 8.63 µM and 10.6 µM | Potency [4] 17.2 µM and 15.4 µM | Potency [7] 13.6 µM and 13.7 µM and 21.1 µM

COP(=S)(OC)Oc1ccc([N+](=O)[O-])cc1
68.7 µM (active) and inactive: Potency [4]
inactive: Potency [1] | Potency [2] | Potency [3] | Potency [5] | Potency [6] | Potency [7]

CNC(=O)N(C)c1nnc(C(C)(C)C)s1
active: Potency [7] 54.5 µM
inactive: Potency [1] | Potency [2] | Potency [3] | Potency [4] | Potency [5] | Potency [6]

Nc1ccncc1
inactive: Potency [1] | Potency [2] | Potency [3] | Potency [4] | Potency [5] | Potency [6] | Potency [7]

NNC(N)=S
active: Potency [4] 25.3 µM and 48.6 µM | Potency [7] 56.6 µM and 21.7 µM
inactive: Potency [1] | Potency [3] | Potency [6]
inactive and 30.6 µM (active): Potency [2]

c1ccc(-c2cccc(-c3ccccc3)c2)cc1
inactive: Potency [1] | Potency [2] | Potency [3] | Potency [4] | Potency [5] | Potency [6]
active: Potency [7] 61.8 µM and 27.3 µM

CNC(=O)Oc1cccc2c1OC(C)(C)O2
inactive: Potency [1] | Potency [2] | Potency [3] | Potency [4] | Potency [5] | Potency [6] | Potency [7]

C=CCc1ccc(OC)cc1
inactive: Potency [1] | Potency [2] | Potency [3] | Potency [4] | Potency [5] | Potency [6] | Potency [7]

CCCCCCCCOC(=O)c1ccccc1C(=O)OCCCCCCCC
inactive: Potency [1] | Potency [2] | Potency [3] | Potency [4] | Potency [5] | Potency [6] | max activation [8] -0.303% | outcome [10] | outcome [9]
68.4 µM (active) and inactive: Potency [7]

Oc1ccc(-c2ccccc2)cc1
inactive: Potency [1] | Potency [2] | Potency [3] | Potency [5] | Potency [6]
active: Potency [7] 60.3 µM and 54.5 µM
47.9 µM (active) and inactive: Potency [4]

CCN(CC)C(=O)SCc1ccc(Cl)cc1
inactive: Potency [1] | Potency [2] | Potency [3] | Potency [4] | Potency [5] | Potency [6]
active: Potency [7] 56.1 µM

C#CCOS(=O)OC1CCCCC1Oc1ccc(C(C)(C)C)cc1 (stereo not drawn)
active: Potency [2] 7.08 µM and 7.7 µM | Potency [4] 1.94 µM and 1.93 µM | Potency [7] 8.64 µM and 6.86 µM
inactive: Potency [1] | Potency [3] | Potency [5]

Nc1ccc(Cl)c(Cl)c1
inactive: Potency [1] | Potency [2] | Potency [3] | Potency [4] | Potency [5] | Potency [6] | Potency [7]

CC(C)N(C(=O)SCC(Cl)=C(Cl)Cl)C(C)C
inactive: Potency [1] | Potency [2] | Potency [3] | Potency [4] | Potency [5] | Potency [6] | Potency [7]

C#C[C@]1(O)CC[C@H]2[C@@H]3CCC4=CC(=O)CC[C@]4(C)[C@H]3CC[C@@]21C
inactive: Potency [1] | Potency [2] | Potency [3] | Potency [4] | Potency [5] | Potency [6] | max activation [8] 11.6%

CCCCCCOC(=O)c1ccccc1C(=O)OCCCCCC
inactive: Potency [1] | Potency [2] | Potency [3] | Potency [4] | Potency [5] | Potency [6]
55.6 µM (active) and inactive: Potency [7]

c1ccc(P(c2ccccc2)c2ccccc2)cc1
active: Potency [7] 55.5 µM and 30.6 µM
inactive: Potency [1] | Potency [2] | Potency [3] | Potency [4] | Potency [5] | Potency [6]

CCCCCCCCCCCOC(=O)c1ccccc1C(=O)OCCCCCCCCCCC
inactive: Potency [1] | Potency [2] | Potency [3] | Potency [4] | Potency [5] | Potency [6] | Potency [7]

Cc1ccccc1[N+](=O)[O-]
inactive: Potency [1] | Potency [2] | Potency [3] | Potency [4] | Potency [5] | Potency [6] | Potency [7]

Nc1cccnc1
inactive: Potency [1] | Potency [2] | Potency [3] | Potency [4] | Potency [5] | Potency [6] | Potency [7]

CCOc1cc(C=O)ccc1O
inactive: Potency [1] | Potency [2] | Potency [3] | Potency [4] | Potency [5] | Potency [6] | Potency [7]

NCc1cccnc1
inactive: Potency [1] | Potency [2] | Potency [3] | Potency [4] | Potency [5] | Potency [6] | Potency [7] | max activation [8] -2.22% | outcome [10] | outcome [9]

O=Cc1ccco1
inactive: Potency [1] | Potency [2] | Potency [3] | Potency [4] | Potency [5] | Potency [6] | Potency [7] | max activation [8] -0.979% | outcome [10] | outcome [9]
